An excerpt weighted towards active compounds, which were near 6.4% of everything screened.
Luc counter: counter-screen: inhibitors of Kinase-Glo firefly luciferase. Kinase-Glo luciferase, ATP luminescence, 8 min. hit rate 0.28% among 200,000. Q27757. Potency, µM (top dose mostly 38.3 µM), most hits filed as inhibitors; also: nearly all actives have a fitted effect of over 60% in size
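Recombinant Kinase-Glo luciferase, 10 uM ATP (linear range), luciferin; imidazole pH 7.2 / KCl / MgCl2 / Tween / BSA buffer; 8 min RT; luminescence.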
Gal4-VP16 FLuc: inhibits Gal4-VP16 luciferase reporter, ROR gamma counter-screen | Potency, µM (highest dose often 53.6 µM), most hits filed as inhibitors | AID 2546 | Drosophila S2 Gal4-VP16 UAS-luciferase, luminescence, 20 h | hit rate 3.5% among 310,000;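 also: Gal4-VP16 expression switched on by copper sulfate through the metallothionein promoter; nearly all actives have a fitted effect of over 50% in size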
RORg inh: inhibitors of mouse ROR gamma transcriptional activity. P51450. Potency, µM (highest dose often 53.6 µM), most hits filed as inhibitors. AID 2551. Drosophila S2 Gal4-RORgamma UAS-luciferase reporter, 20 h. hit rate 5.4% among 310,000; also: nearly all actives have a fitted effect of over 60% in size
Target sequence (P51450 whole entry, looked up, the tested form may be a part): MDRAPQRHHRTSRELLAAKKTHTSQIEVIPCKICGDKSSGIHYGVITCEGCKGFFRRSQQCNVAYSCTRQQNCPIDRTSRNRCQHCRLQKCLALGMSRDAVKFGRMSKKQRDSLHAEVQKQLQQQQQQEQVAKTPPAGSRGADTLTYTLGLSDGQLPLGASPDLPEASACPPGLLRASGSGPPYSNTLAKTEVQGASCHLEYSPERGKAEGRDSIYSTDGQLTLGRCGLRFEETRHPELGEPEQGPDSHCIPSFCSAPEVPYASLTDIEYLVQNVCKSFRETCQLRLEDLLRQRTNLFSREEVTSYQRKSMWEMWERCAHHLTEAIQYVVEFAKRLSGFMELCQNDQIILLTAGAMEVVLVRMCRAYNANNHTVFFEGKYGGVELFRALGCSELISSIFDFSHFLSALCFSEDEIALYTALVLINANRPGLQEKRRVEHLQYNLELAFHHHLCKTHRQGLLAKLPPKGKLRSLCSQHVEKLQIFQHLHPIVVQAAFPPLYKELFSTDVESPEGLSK
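In this cell-based reporter format, copper sulfate (700 uM final) drives Gal4–ROR gamma fusion expression from a metallothionein promoter in Drosophila Schneider cells; compounds preincubated 1 hr, reporter read after 20 hr at ambient temperature.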
Large screens that a line does not name were inactive. Calls follow the shape of the dose curve; as a rule, active = well fitted curve in the direction sought with a large enough effect; inconclusive = small, poorly fitted or top-dose-only effect, or another doubt; inactive = no such curve, though single readings can be large; an effect the other way counts as inactive or inconclusive.

Cc1cccc(C)c1NC(=S)/N=C/N(C)C	RORg inh 20µM
COc1cccc(OC)c1C(=O)NC(=S)Nc1ccc2c(c1)OCCO2	RORg inh 13µM
CC(c1ccccc1)N1CCC(CNC(=S)Nc2cccc(Cl)c2)C1 (configuration not stated)	Gal4-VP16 FLuc inconclusive, RORg inh 10µM (no result: Luc counter)
Nc1nnc(SCC(=O)Nc2sc3c(c2C(=O)c2ccccc2)CCCC3)s1	Gal4-VP16 FLuc inconclusive, RORg inh 22µM
c1ccc2c(c1)Cn1nc(Cc3nc4c(s3)CCCC4)nc1-2	RORg inh 14.1µM
CCOc1ccc(-c2n[nH]c(C)c2-c2ccccc2OC)c(O)c1	Gal4-VP16 FLuc inconclusive, RORg inh 2µM
O=C(Nc1ccc2nn(-c3ccccc3)nc2c1)c1ccc2c(c1)OCCO2	none
O=C(NCCCN1CCOCC1)c1ccc(Cl)cc1Cl	RORg inh inconclusive (no result: Luc counter)
COc1ccc(/C=N/Nc2ncnc3scc(-c4ccccc4)c23)cc1OC	Gal4-VP16 FLuc 0.89µM, RORg inh 3.5µM
COc1ccc(C(=O)Nc2cc(C)on2)cc1S(=O)(=O)N1CC(c2ccccc2)CC1=O (configuration not stated)	none
COc1ccc(NC(=S)N2CCc3ccccc32)cc1OC	Gal4-VP16 FLuc inconclusive, RORg inh 8.91µM (no result: Luc counter)
N=c1c(S(=O)(=O)c2ccccc2)cc2c(=O)n3ccccc3nc2n1Cc1ccco1	Gal4-VP16 FLuc inconclusive, RORg inh inconclusive
Cc1cnc(NC(=O)Cc2ccc(C)c(C)c2)s1	none (no result: Luc counter)
Cn1cc(S(=O)(=O)N2CCCC(C(=O)O)C2)cn1 (configuration not stated)	none
COc1ccc(NC(=S)N2CCCC2)cc1OC	none
COc1ccc(/C=C(/NC(=O)c2ccco2)C(=O)N2CCCCCC2)cc1OC	none (no result: Luc counter)
CCOc1ccc(NC(=O)Cn2ncc3ccccc32)cc1	Gal4-VP16 FLuc inconclusive (no result: Luc counter)
CCCn1ncc(C(=O)NC2CCCN(Cc3ccc(Cl)cc3)C2)c1C (configuration not stated)	none (no result: Luc counter)
COc1cc(-c2nc3ccccn3c2NCC2CCCO2)ccc1O (configuration not stated)	RORg inh 14.1µM
CCCC[C@@H]1CN2[C@H](c3ccc(Br)cc3)[C@H](C)CC[C@H]2C(=O)O1	none (no result: Luc counter)
CC1(C)CC(=O)C=C(NNC(=O)c2ccccc2O)C1	Luc counter inconclusive, Gal4-VP16 FLuc 11µM, RORg inh 13µM
CCc1ccc(-c2cc(C)no2)cc1S(=O)(=O)N1CCN(C(=O)c2ccco2)CC1	none (no result: Luc counter)
COc1ccc(C2c3ccc4ccccc4c3Oc3ncn(CCN4CCOCC4)c(=N)c32)cc1 (configuration not stated)	Gal4-VP16 FLuc inconclusive
O=C(Nc1nnc(-c2ccc(Cl)cc2)o1)c1nc2ccccc2s1	Gal4-VP16 FLuc 4.5µM, RORg inh 4.5µM
COc1cc2c(cc1OC)C(c1ccc(-c3ccc(Cl)cc3Cl)o1)=NCC2	Gal4-VP16 FLuc 20µM, RORg inh 6.31µM
COc1ccc(N2CCC(CNC(=O)Nc3ccc(Cl)cc3)C2)cc1 (configuration not stated)	RORg inh inconclusive
CC(C)[C@H](NC(=O)[C@H](CCCCN)NC(=O)[C@@H](NC(=O)[C@@H]1CCCN1C(=O)[C@H](CCCN=C(N)N)NC(=O)[C@H](CCCN=C(N)N)NC(=O)[C@H](CCCCN)NC(=O)[C@H](CCCCN)NC(=O)CNC(=O)[C@@H](NC(=O)[C@@H]1CCCN1C(=O)[C@@H](N)CCCCN)C(C)C)C(C)C)C(=O)N[C@@H](Cc1ccc(O)cc1)C(=O)N1CCC[C@H]1C(=O)O	none (no result: Luc counter)
CCOC(=O)CNC(=O)c1ccc(SCC)cc1	none (no result: Luc counter)
COc1cnc(-c2ccccn2)nc1Oc1ccc(Cl)c2ccccc12	Gal4-VP16 FLuc 7.9µM, RORg inh 1.3µM
CN(c1ccccc1)S(=O)(=O)c1cccc(C(=O)Nc2nccs2)c1	Gal4-VP16 FLuc inconclusive
C=CCSc1nnc(NC(=O)c2nc(SCC)ncc2Cl)s1	Gal4-VP16 FLuc inconclusive, RORg inh 11µM
C/C(=N\NC(=S)Nc1ccccc1)C1Cc2ccccc2C(=O)O1 (configuration not stated)	none (no result: Luc counter)
C/C(=N\NC(=O)c1nnn(-c2nonc2N)c1CN(C)C)c1ccco1	RORg inh inconclusive (no result: Luc counter)
C=CCn1c(C(CC(C)C)CC(C)O)n[nH]c1=S (configuration not stated)	RORg inh inconclusive
Cc1ccc(C)c(Cn2c(O)c(N=NC(=S)Nc3ccccc3F)c3ccccc32)c1	Gal4-VP16 FLuc inconclusive
Nc1c(C(=O)Nc2ccccc2)nnn1-c1ccc2c(c1)OCCO2	Gal4-VP16 FLuc inconclusive, RORg inh 10µM (no result: Luc counter)
O=C(CNC(=O)c1ccco1)N/N=C/c1ccc(O)cc1O	RORg inh inconclusive (no result: Luc counter)
COC(=O)C1=C(C(=O)OC)[C@@H]2N(C)c3ccc(OC)cc3[C@@]23C[C@@H](C(=O)OC)N=C3N1	none
Cc1ccc(OCC(=O)NCCCNC(=O)c2ccncc2)cc1C	none (no result: Luc counter)
CCOc1ccc2nc(C)cc(C(=O)O)c2c1	none
Cc1ccnc(SCc2cn3c(C)cccc3n2)n1	RORg inh inconclusive
CCN(CC)c1ccc(C(=O)OCC(=O)NC(C)(C)C)cc1	none (no result: Luc counter)

Screening data from PubChem BioAssay.
